According to PubChem BioAssay AID504850 (National Center for Advancing Translational Sciences (NCATS), 2011):
Out of some 2,300 compounds screened, about 1,200 (52%) were called active. Inconclusive results (about 34%) are left out. So high a share suggests a set chosen from earlier hits. The list shows a part of the results. Values without a mark were called inactive. Calls come from the whole dose curve; as a rule, active = well fitted inhibition curve with a large enough effect; inconclusive = small, poorly fitted or top-dose-only effect, or effect the other way; inactive = no such curve, though single readings can be large or run the other way.

Experiment: Confirmation screen for delayed death inhibitors of the malarial parasite plastid, 48 hour incubation; note: nearly all actives have a fitted effect of over 65% in size
Conditions: P. falciparum-infected erythrocytes, luciferase growth; series mostly up to 28.7 µM; activity change, negative = inhibition: at the top concentration
Method in brief: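 Single-generation (48 h, 37 C) exposure of integrated firefly luciferase-reporter P. falciparum in red cells, 0.1% parasitemia at 2% hematocrit, Albumax-supplemented RPMI. Falling luciferase signal marks parasite growth inhibition.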
% is set by controls: 0 for no effect and ±100 for the full control effect; potency is the fitted concentration of half-maximal effect.

Row | SMILES | Potency | activity change, negative = inhibition [%]
1 | CCOC(=O)C1=C(C)NC(C)=C(C(=O)OCC)C1c1cc(N)ccc1OC(F)F | 5.62 µM (active) | –
2 | Cc1cc2[nH]c(=O)c(=O)[nH]c2cc1S(=O)(=O)NC1CCCCC1C (stereo unspecified) | – | -18
3 | CCCCC1(c2ccc(F)cc2)NC(=O)N(CC(=O)N2CCN(C(=O)c3ccco3)CC2)C1=O (stereo unspecified) | 14.1 µM (active) | –
4 | Cc1ccc(S(=O)(=O)Nc2cccc3cccnc23)cc1 | 7.08 µM (active) | –
5 | OC1(c2cccs2)CN(c2ccc(Br)cc2)C2=[N+]1CCCS2 (stereo unspecified) | 12.6 µM (active) | –
6 | CCc1ccc(NC(=O)CN(c2cc(C)cc(C)c2)S(=O)(=O)c2c(C)[nH]c(=O)[nH]c2=O)cc1 | 12.6 µM (active) | –
7 | Cc1ccc(-c2nnn(CC(=O)Nc3ccc4nn(-c5ccccc5)nc4c3)n2)o1 | – | -6.32
8 | O=S1(=O)Nc2c(ccc3cccnc23)-c2ccccc21 | 1.78 µM (active) | –
9 | CCN(CC)c1ccc(/C=N/Nc2nc3ccccc3[nH]2)cc1 | 2.82 µM (active) | –
10 | CCC1CCC(C(=O)NC(CCSC)C(=O)NCCN(CC(C)C)CC(C)C)CC1 (stereo unspecified) | 12.6 µM (active) | –
11 | O=C(NCCCN1CCCC1)c1ccc2c(c1)N(Cc1ccccc1F)C(=O)c1ccccc1S2=O (stereo unspecified) | 12.6 µM (active) | –
12 | Cc1oc(/C=N/NS(=O)(=O)c2ccccc2)cc1Br | – | 0.292
13 | Cc1cccc(CN2C(=O)c3ccccc3S(=O)(=O)c3ccc(C(=O)NCCCN4CCCC4)cc32)c1 | 3.98 µM (active) | –
14 | CCOc1ccc(S(=O)(=O)N2CCOCC2)cc1NC(=O)CN1C(=O)NC(CC)(c2ccccc2)C1=O (stereo unspecified) | 12.6 µM (active) | –
15 | CCN(Cc1ccccc1)C(=O)CSc1ncn[nH]1 | – | -18.7
16 | O=C(N/N=C/C(Cl)=C\c1ccccc1)c1cccs1 | 5.01 µM (active) | –
17 | CCn1c2ccccc2c2cc(Nc3cc(C)nc4ncnn34)ccc21 | 0.251 µM (active) | –
18 | N#Cc1c(SCC(=O)Nc2ccc(C(F)(F)F)cc2)sc2c(O)cc(=O)[nH]c12 | 0.316 µM (active) | –
19 | O=S(=O)(Nc1ccc(O)c(Sc2nc3ccccc3s2)c1)c1cccc2ccccc12 | 15.8 µM (active) | –
20 | COc1ccccc1NC(=O)Cn1cnc2sc(C(=O)Nc3ccc(OC)c(OC)c3)c(C)c2c1=O | 12.6 µM (active) | –
21 | COc1cccc(COC(=O)C2CC(=O)N(Cc3ccco3)C2)c1OC (stereo unspecified) | – | -19.1
22 | CC1=CC(=O)O[C@@H]1[C@@]1(C)C[C@H]2OC(=O)C[C@H]3[C@@H](C)C(=O)C(O)=C1[C@@]23CO | – | -14.3
23 | CCOC(=O)Cn1nnnc1C(CC)N(Cc1cccs1)Cc1cc2ccc(OC)cc2[nH]c1=O (stereo unspecified) | 10 µM (active) | –
24 | C#CCn1c(S(=O)(=O)Cc2ccc(C)cc2)nc(-c2ccccc2)c1-c1ccccc1 | 12.6 µM (active) | –
25 | CCCOc1cc(NCc2ccccc2)c2ncn(C(C)C)c2c1 | 5.01 µM (active) | –
26 | Cc1ccc(-n2ncc3c(SCc4ccccn4)ncnc32)c(C)c1 | 12.6 µM (active) | –

Row | SMILES | Potency | activity change, negative = inhibition [%]
27 | NC(=O)c1ccc(NC(=O)C#Cc2ccccc2)cc1 | 5.01 µM (active) | –
28 | Oc1ccc(Cl)cc1CNc1cnc2ccccc2c1 | 12.6 µM (active) | –
29 | N#C/C(=C\C=C\c1ccccc1[N+](=O)[O-])C(=O)NC1CCCCC1 | 4.47 µM (active) | –
30 | Clc1ccc(-c2c[n+](Cc3ccc(Cl)cc3Cl)c3n2CCCCC3)cc1 | 1.26 µM (active) | –
31 | Cc1cc(C(C)(C)C)cc(C)c1CCNC(=O)c1c(C)noc1C | 12.6 µM (active) | –
32 | Cc1ccc(N(Cc2ccco2)C(=O)c2ccc(N3CCCCC3)c([N+](=O)[O-])c2)cc1 | 11.2 µM (active) | –
33 | COC(=O)CCC(=O)OC1(C)C(=O)C=C2C=C(C3CC3)N(CCCOC(C)C)C=C2C1=O (stereo unspecified) | 2 µM (active) | –
34 | CCOc1ccc(S(=O)(=O)N2CCN(C(=O)CCOc3ccccc3C)CC2)cc1 | 12.6 µM (active) | –
35 | COc1ccc(S(=O)(=O)N2CCc3ccccc32)cc1C(=O)Nc1cccnc1 | 12.6 µM (active) | –
36 | O=C(CCl)NCc1c(Cl)cccc1-n1cccc1 | 12.6 µM (active) | –
37 | CCc1ccc(Nc2n[n+](-c3ccccc3)c(-c3cccc(Cl)c3Cl)s2)cc1 | 3.16 µM (active) | –
38 | O=S(=O)(c1cnc[nH]1)N1CCN(C(c2ccc(F)cc2)c2ccc(F)cc2)CC1 | 11.2 µM (active) | –
39 | COc1ccc(NC(=O)CN(c2ccc(F)cc2)S(=O)(=O)c2ccccc2)c(OC)c1 | 15.8 µM (active) | –
40 | COc1ccccc1CNC(=O)CN1C(=O)NC(c2ccccc2)(c2ccc(C)c(C)c2)C1=O (stereo unspecified) | 12.6 µM (active) | –
41 | COc1ccc([N+](=O)[O-])c(S(=O)(=O)c2ccccc2)n1 | – | -55.2
42 | COc1ccc([C@@]2(C(C)C)ON(c3ccccc3C(F)(F)F)C2=O)cc1 | 1.12 µM (active) | –
43 | O=C(Nc1ccc(C2=NCCN2)cc1)c1ccc(C(=O)Nc2ccc(C3=NCCN3)cc2)c(Cl)c1 | 0.891 µM (active) | –
44 | Cc1ccc(Cc2cnc(N3C(=N)SC(C)C3=O)s2)cc1 (stereo unspecified) | – | -30
45 | O=C(COc1ccccc1)NNc1c2ccccc2nc2ccccc12 | 11.2 µM (active) | –
46 | Cc1ccc(-n2c(Cl)c(Cl)nc(Cl)c2=O)cc1 | 12.6 µM (active) | –
47 | O=C(CSc1nc2c(sc3ccccc32)c(=O)n1-c1ccccc1)NCc1ccco1 | 11.2 µM (active) | –
48 | Nc1c(C(=O)CSc2nc3ccccc3o2)c(=O)[nH]c(=O)n1C1CC1 | 14.1 µM (active) | –
49 | CCCCCCCCC[n+]1cccc2c3ccccc3ccc21 | 0.398 µM (active) | –
50 | CCCN1C2=C(C(=O)CCC2)C(c2ccc(O)c(Br)c2)C2=C1CCCC2=O | 12.6 µM (active) | –
51 | O=C(CCCN1C(=O)/C(=C/c2cccs2)SC1=S)Nc1ccc(O)cc1 | 11.2 µM (active) | –
